Assay results: PubChem BioAssay AID540256 (National Center for Advancing Translational Sciences (NCATS), 2011)
Values joined by “and” are separate entries in the source; they are usually repeats but may differ in a detail not shown here. Equal values may be shown once. The whole screen tested about 300,000 compounds, of which about 3,700 (1.2%) were called active. Roughly 20% stayed inconclusive and do not appear here. The full list was thinned out, with actives kept by preference. Unmarked numbers belong to inactive results. Calls come from the whole dose curve; tested in HEK293 cells.

experiment: qHTS for Inhibitors of binding or entry into cells for Lassa Virus; conditions: Lassa virus pseudotype entry inhibition, cell reporter; series mostly up to 37.9 µM; activity change, negative = inhibition: at the top concentration; note: nearly all actives have a fitted effect of over 50% in size
% is set by controls: 0 for no effect and ±100 for the full control effect; potency is the fitted concentration of half-maximal effect.

Structure (SMILES) | activity change, negative = inhibition | Potency
Cc1cc(C)nc(NC(=O)C(C)N2C(=O)c3ccccc3C2=O)n1 (stereo unspecified) | 17.9% | –
O=C(CCC(=O)c1cccs1)NCc1ccccc1 | 8.14% | –
Cc1ccccc1CS(=O)(=O)CC1Nc2ccc(C(=O)NCc3ccc(Cl)cc3)cc2NC1=O (stereo unspecified) | -11.5% [at 46.1 µM] | –
C/C(=N\NC(=O)Cc1ccc(Br)cc1)c1cccnc1 | 3.78% [at 46.1 µM] | –
C=CCN(CC=C)S(=O)(=O)c1ccc(C(=O)Nc2sc3c(c2C(N)=O)CCCCC3)cc1 | -29.3% | –
COC(=O)c1ccc(C(=O)OC)c(NC(=S)N2CCN(c3cc(Cl)ccc3C)CC2)c1 | – | 4.47 µM (active)
CCOc1ccc2oc(C(=O)N(CC)CC(=O)Nc3ccc(NC(C)=O)cc3)c(C)c2c1 | -17.5% | –
O=C(COc1ccccc1F)Nc1nc(-c2ccccn2)cs1 | -25.7% [at 46.1 µM] | –
CC(C)[C@H]1COCCS(=O)(=O)N1Cc1ccccc1-c1cccc2c1sc1ccccc12 | -3.69% [at 46.1 µM] | –
CC[C@H]1CN2CCc3cc(OC)c(OC)cc3[C@@H]2C[C@@H]1C[C@H]1NCCc2cc(OC)c(OC)cc21 | – | 580 nM (active) and 184 nM (active)
COc1ccc(C(=O)ON=C2c3ccccc3-c3ccccc32)cc1OC | 21.5% | –
CC1(C)N=C(N)NC(Nc2ccc(Cl)cc2)=N1 | 7.27% [at 46.1 µM] | –
Cc1cccc(NC(=O)c2cccc(S(=O)(=O)N3CCCC3)c2)n1 | 12.1% | –
COc1ccc(C/C(N)=N/OC(=O)c2ccco2)cc1OC | 21.5% | –
O=C(Nc1ccccc1)Oc1cccc2cccnc12 | 0.944% | –
Cc1ccc(S(=O)(=O)N2CCC(C(=O)N3CCCCCCC3)CC2)cc1 | -28.9% | –
Cc1ccc(Nc2c(O)nc[nH]c2=O)cc1C | 29.7% [at 46.1 µM] | –
O=C(CN(Cc1ccccc1)C(=O)CCC(=O)Nc1ccccn1)NCCc1ccccc1 | -18.6% | –
Cn1c(=O)[nH]c2c(c(C(=O)O)nn2C)c1=O | 20.9% [at 46.1 µM] | –
Cc1cccc(NC(=S)NCc2ccc3[nH]c4c(c3c2)CCCC4)c1 | – | 20.6 µM (active)
O=C(Nc1ncccc1O)c1ccc(C(=O)c2ccccc2)cc1 | 1.16% | –
O=C(COC(=O)c1ccc(O)cc1O)NC(=O)c1ccccc1 | -1.32% | –

Structure (SMILES) | activity change, negative = inhibition | Potency
O=c1oc2ccccc2cc1-c1cn(-c2ccccc2)c(=S)[nH]1 | – | 0.891 µM (active)
CN(C)c1ccc(NC(=S)N(CCc2ccccc2)C2CC(=O)N(c3c(Cl)cccc3Cl)C2=O)cc1 (stereo unspecified) | – | 3.55 µM (active)
Cc1ccc(Br)c(NS(=O)(=O)c2cccc(C(=O)N3CCNC(=O)C3)c2)c1 | -10.2% | –
COc1ccc(/C=C(/NC(=O)c2ccco2)C(=O)Nc2ccc(C(C)=O)cc2)cc1 | -17.3% | –
O=C(CNC(=O)c1ccccc1Br)NCCSc1ccc(Br)cc1 | -7.68% | –
O=C(Cc1c(Cl)cccc1Cl)NC1CC1 | 16.2% [at 46.1 µM] | –
CCc1nn(CCCC(=O)Nc2ccc(C)c(C)c2)c(=O)c2cc3occc3n12 | -0.66% [at 46.1 µM] | –
CC(C)(CO)CNC(=O)c1ccc2[nH]c(O)c(N=Nc3ccc(S(N)(=O)=O)cc3)c2c1 | – | 1.58 µM (active)
COc1cc(Nc2nccc(-c3cnn4ncccc34)n2)cc(OC)c1 | – | 2.5 µM (active)
COc1ccc(CC(=O)Nc2nc(-c3ccc(F)c(F)c3)cs2)cc1OC | – | 11.2 µM (active)
COc1ccc(N2CCN(C(=O)CCNC(=O)c3ccc(Br)cc3)CC2)cc1 | -23.1% | –
COCC(C)n1c(SCC(=O)NC2CCCCC2C)nc2ccccc2c1=O (stereo unspecified) | -23.2% | –
Cc1c(Cl)cccc1NC(=S)NCc1ccc2c(c1)OCO2 | -5.04% | –
NC(=O)C1CCN(C(=O)c2cccc(NC(=O)c3nsc4ccccc34)c2)CC1 | -10.3% [at 46.1 µM] | –
CC1(C(=O)N/N=C/c2cc3c(cc2Br)OCO3)CC1(Br)Br (stereo unspecified) | -0.778% | –
CCOc1ccc(Br)cc1S(=O)(=O)Nc1ccc(S(=O)(=O)Nc2cc(C)on2)cc1 | 9.12% [at 46.1 µM] | –
Cc1cc([N+](=O)[O-])ccc1NS(=O)(=O)c1ccccc1 | 13.3% [at 46.1 µM] | –
N#Cc1c(N)n(CCOC(=O)c2ccc(Cl)cc2)c2nc3ccccc3nc12 | 9.1% | –
Fc1ccc(-c2nc(Nc3cccc(Cl)c3)nc3c2COc2ccccc2-3)cc1 | -1.69% [at 46.1 µM] | –
Cc1cccc(N=C2NN=C(c3c[nH]c4ccccc34)CS2)c1 | – | 14.6 µM (active)
CN(Cc1ccccc1)C(=O)CSc1nc2ccccc2[nH]1 | 12% | –
CCOc1ccccc1CNC(=O)c1cnc2c(-c3ccc(OCC)c(OCC)c3)c(C)nn2c1C | -2.1% [at 46.1 µM] | –

Structure (SMILES) | activity change, negative = inhibition | Potency
CCC(=O)c1ccc(OC(=O)/C=C/c2cc(OC)c(OC)c(OC)c2)cc1 | 18.5% [at 46.1 µM] | –
COc1ccc(C(=O)Nc2ccccc2C(=O)N/N=C/c2ccc(O)c(OC)c2)cc1 | – | 0.355 µM (active)
CNC(=S)N1CCN(c2ccccn2)CC1 | 5.69% | –
O=C(NC(=S)Nc1ccc(Br)cc1F)C1CCCCC1 | -27.3% | –
CCOC(=O)c1c(NC(=O)c2ccc(S(=O)(=O)N(CC)CC)cc2)sc2c1CCCCC2 | 4.06% [at 46.1 µM] | –
O=C(CC(=O)Nc1ccc(Cl)c(Cl)c1)N/N=C/c1ccc(O)cc1 | -16.6% | –
CCC(CC)C(=O)N1CCc2cc(OC)c(OC)cc2C1COc1ccc(F)cc1 (stereo unspecified) | -13.9% [at 46.1 µM] | –
O=C(COC(=O)c1ccc(F)cc1)Nc1nc2ccc([N+](=O)[O-])cc2s1 | 7.09% | –
Cc1ccc(-c2nn(-c3ccc(F)cc3)cc2C(=O)NCC(c2cccs2)N2CCOCC2)cc1 (stereo unspecified) | -4.1% | –
Oc1cccc(CCc2ccccn2)c1 | 12.1% | –
CCOC(=O)N1CCN(C(=O)COc2ccc3oc4c(c3c2)CCCC4)CC1 | – | 10 µM (active)
Cc1ccc(OC(=O)c2cc3ccccc3o2)cc1 | -5.21% | –
COc1ccc(-c2cc(=O)oc3cc(OC(C)C(=O)Nc4ccc(CN5CCOCC5)cc4)ccc23)cc1 (stereo unspecified) | -28.8% [at 46.1 µM] | –
CCOc1ncccc1C(=O)Nc1ccc2c(c1)OCCO2 | 3.99% [at 46.1 µM] | –
COC(=O)c1sc(N2CCN(Cc3ccccc3)CC2)nc1N | -10.1% [at 46.1 µM] | –
O=C1c2ccccc2C2=Nc3ccccc3SC(c3ccccc3F)C12 (stereo unspecified) | – | 20.6 µM (active)
CCOC(=O)CCC(NC(=O)c1ccc(CNc2nc3cc(C(F)(F)F)ccc3nc2C(=O)OCC)cc1)C(=O)OCC (stereo unspecified) | -7.13% | –
O=C(Nc1nnc(S(=O)(=O)N2CCCc3ccccc32)s1)c1cccc(F)c1 | 0.0572% [at 46.1 µM] | –
N#CCN(C(=O)COC(=O)C1CC2CCCC(C1)C2=O)c1ccccc1 (stereo unspecified) | 0.703% [at 46.1 µM] | –
Cc1cc(C)nc(N/N=C/c2c(CO)cnc(C)c2O)n1 | -18.4% [at 46.1 µM] | –
Cc1ccc(CNC(=O)COc2ccc3c(c2)CCC3)cc1 | – | 18.4 µM (active)
COc1c(Cl)cc(Cl)cc1C(=O)Nc1cccc2cccnc12 | 6.22% [at 46.1 µM] | –
